For 23 sequences, binding signal results are on record in publication PMC7819943, “Rice protein-binding microarrays: a tool to detect cis-acting elements near promoter regions in rice”.

The full ranking holds about 68,000 sequences; the median of “fluorescence intensity (a.u.)” is about 9,100, and the highest 2% start at about 16,000. This is one part of a sample in which the highest values are shown more often than they occur.

OsWRKY34, sequence (Q0JBA9 entry or part of it): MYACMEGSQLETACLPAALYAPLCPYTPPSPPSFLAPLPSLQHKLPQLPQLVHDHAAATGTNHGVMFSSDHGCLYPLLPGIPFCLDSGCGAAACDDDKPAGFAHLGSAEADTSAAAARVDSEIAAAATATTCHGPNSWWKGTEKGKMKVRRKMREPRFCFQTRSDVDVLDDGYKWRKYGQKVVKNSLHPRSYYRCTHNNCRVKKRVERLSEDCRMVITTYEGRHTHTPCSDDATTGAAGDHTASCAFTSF

The target in this assay is OsWRKY34 (Oryza sativa, UniProt Q0JBA9 1-250). Nature of the assay: protein-binding microarray (RPBM); PBS, 2% BSA, 51.3 ng/ul salmon testes DNA, 50 uM zinc acetate, 200 nM TF, 25 C, 1 h; high values mean tight binding. Particulars: protein: recombinant; tags: N-terminal polyhistidine and DsRed monomer fusion (pET32a); label: CyDye5-dUTP incorporated in the synthesized complementary strand; 3' TTTTT single-stranded linker to array surface; dsDNA, one strand shown. In outline:
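Using Ni–NTA, transcription factors fused N-terminally to polyhistidine and DsRed were purified after expression in E. coli BL21-CodonPlus. These were incubated at 200 nM with a blocked, double-stranded custom Agilent array for 1 h at 25 °C in a buffer containing 50 µM zinc acetate, and the array was washed. The binding signal is per-feature fluorescence intensity (arbitrary units) on an Axon 4000B scanner.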
As for “AGCCACGACCCAATCTTCGCTGCGGTTGACTTTAAATTAACGGAGTCACCTAGTGCAG”, the binding signal is 9760 fluorescence intensity (a.u.).

Take “AGAGGAGAGGAGGGTTCAGATGTGGTGGGTCTATATAGCGCGGAGTCACCTAGTGCAG”: the binding signal was 9610 fluorescence intensity (a.u.). On to “CCGCCATCGCTACCCTCGGTCGTCGCTTGCCCCGACGACCCGGAGTCACCTAGTGCAG”, for which the binding signal is 8180 fluorescence intensity (a.u.). As for “CACACATAAACTTTTAACTTTTTTATCACATCGTTTTAATCGGAGTCACCTAGTGCAG”, the figure is 8490 fluorescence intensity (a.u.); as for “CTAGTTGCTCCTAACTTGGCCTACTGTCCTCCATCTCCAACGGAGTCACCTAGTGCAG”, 9280 fluorescence intensity (a.u.); as for “ACCCGCTTCTCGTCTCCTCGTCTCCTCGTTCGTCTCTCGCCGGAGTCACCTAGTGCAG”, 18000 fluorescence intensity (a.u.). Consider “ATAGTTTGTTGTTTCCCAGACATAATTTTTACTAGCTTATCGGAGTCACCTAGTGCAG”, for which the binding signal was 9630 fluorescence intensity (a.u.). Consider “AAAGTTGGGGTCAGGTGGTTTTGGTTCTGTGTTCAAGGGACGGAGTCACCTAGTGCAG”, for which the binding signal was 11500 fluorescence intensity (a.u.). As for “TGTGCTAAAAAAGTCAACGGTGTCAAATATTTCGAAACGGCGGAGTCACCTAGTGCAG”, the figure is 14700 fluorescence intensity (a.u.); as for “AAATTTGTATAGACGTTTGCTTTTAACTTAGTCCTAAATTCGGAGTCACCTAGTGCAG”, 9130 fluorescence intensity (a.u.); as for “TGGGGATGCGGGGTGGCGCGGGAGGAGGGAGAGGACGGAGCGGAGTCACCTAGTGCAG”, 8670 fluorescence intensity (a.u.). Regarding “TCACGGCCCCGCCGACCTCACGTCACCTTTTGTTGCGAGTCGGAGTCACCTAGTGCAG”, the binding signal is 8110 fluorescence intensity (a.u.). With “GGTTGGGTGGAGGGTATTACAGTCTTTTTGCTTTTGTATTCGGAGTCACCTAGTGCAG”, the binding signal was 36600 fluorescence intensity (a.u.).

As for “AACGTTTGATTTTTCATTTCTCTTATTACTGACTTATTTACGGAGTCACCTAGTGCAG”, the binding signal was 9850 fluorescence intensity (a.u.). For “GAAGCCCACCCAATTCGATTTTTTGGGCCGCCCCACCTTTCGGAGTCACCTAGTGCAG”, the binding signal is 8790 fluorescence intensity (a.u.).

For “ACTTTTTAAAACATGTTTGACCGTTCATCTTATTCAAAAACGGAGTCACCTAGTGCAG”, the binding signal is 8410 fluorescence intensity (a.u.). Consider “AGCCAACCACACACAATGAACCATACCACAGTTACCACAGCGGAGTCACCTAGTGCAG”, for which the binding signal was 10100 fluorescence intensity (a.u.).

With “TCCTTGCTCCATCAGTATTACACCACCCAACACAAGCTCACGGAGTCACCTAGTGCAG”, the binding signal was 8870 fluorescence intensity (a.u.). On to “CGACGTACCGTAGCCGATTTCTGTTGCTATTATCATGTTCCGGAGTCACCTAGTGCAG”, for which the binding signal was 9450 fluorescence intensity (a.u.). Regarding “CTACTATACGTCGATGGGGAGGGAGGGAGGGTGGCTGTAGCGGAGTCACCTAGTGCAG”, the binding signal was 26400 fluorescence intensity (a.u.). For “ATGTTGGGCCAGGCTCGAGCTCCTCCTCCTCCGCGTCGTCCGGAGTCACCTAGTGCAG”, the binding signal is 8140 fluorescence intensity (a.u.). As for “CTGTATTCATTAGGGTGGGACTGTATACTATAGTTATTATCGGAGTCACCTAGTGCAG”, the figure is 15700 fluorescence intensity (a.u.); as for “GGGTTGATTTTGCTTCCTGCATCCCAGCGACATCGCCCAACGGAGTCACCTAGTGCAG”, 11500 fluorescence intensity (a.u.).
